Measured values taken from PubChem BioAssay AID1347055 (National Center for Advancing Translational Sciences (NCATS), 2019).
Where “and” joins values, the source holds several entries; their conditions need not be identical. Equal entries are not always repeated. In all, about 54,000 compounds went through this assay and about 120 (0.22%) were called active. Another 8% or so got no clear call; they are omitted. The call rests on the fitted dose curve; in most records, active means well fitted inhibition curve with a large enough effect; inconclusive means small, poorly fitted or top-dose-only effect, or effect the other way; inactive means flat fitted curve, though single readings scatter. For the sample, actives were picked, then their nearest neighbours and some compounds at random. Some compounds were tested as several samples or in several runs, with calls that do not always agree.

These compounds were tested against Fumarate hydratase, mitochondrial (Homo sapiens) (UniProt P07954) (assay: Identification of activators of human fumarate hydratase by quantitative high-throughput screening). Settings: FH coupled MDH/diaphorase resazurin fluorescence, 15 min; series mostly up to 79.9 µM.
Fumarate hydratase, mitochondrial (Homo sapiens), sequence (P07954 whole entry, looked up): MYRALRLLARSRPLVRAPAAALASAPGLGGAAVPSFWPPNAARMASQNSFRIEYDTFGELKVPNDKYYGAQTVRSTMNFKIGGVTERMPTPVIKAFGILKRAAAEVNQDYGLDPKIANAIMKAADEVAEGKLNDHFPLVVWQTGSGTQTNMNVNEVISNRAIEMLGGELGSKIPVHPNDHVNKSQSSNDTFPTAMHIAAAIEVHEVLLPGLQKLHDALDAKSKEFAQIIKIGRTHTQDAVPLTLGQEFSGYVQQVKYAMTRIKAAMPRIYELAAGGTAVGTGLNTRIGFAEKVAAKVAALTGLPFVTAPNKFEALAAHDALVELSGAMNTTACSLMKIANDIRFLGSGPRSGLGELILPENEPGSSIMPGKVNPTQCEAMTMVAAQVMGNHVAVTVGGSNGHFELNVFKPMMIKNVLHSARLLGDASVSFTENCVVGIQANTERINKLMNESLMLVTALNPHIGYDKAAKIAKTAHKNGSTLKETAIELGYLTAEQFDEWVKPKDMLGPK
Source text: Fumarate hydratase (FH) is a metabolic enzyme that is part of the Krebs-cycle, and reversibly catalyzes the hydration of fumarate to malate. Mutations of the FH gene have been associated with fumarate hydratase deficiency (FHD), hereditary leiomyomatosis, renal cell cancer (HLRCC), and other diseases. Currently there are no high-quality small molecule probes for studying human fumarate hydratase. To address this, we developed a quantitative high throughput screening (qHTS) FH assay and screened a total of 57,037 compounds in dose-response. While no inhibitors of FH were confirmed, a series of phenyl-pyrrolo-pyrimidine-diones (12 compounds) were identified as activators of human fumarate hydratase. […] The binding of two compounds from the series to human fumarate hydratase was confirmed by microscale thermophoresis. The low hit rate in this screening campaign confirmed that FH is a "tough target" to modulate, and the small molecule activators of human fumarate hydratase reported here may serve as a starting point for further optimization and development into cellular probes of human FH and potential drug candidates.
For primary high-throughput screen, 3 ul of FH solution (containing 13.33nM human fumarate hydratase, 13.33IU/ml malic dehydrogenase, 0.2mM NAD, 0.067mg/ml diaphorase and 0.067mM resazurin in the assay buffer (50 mM Tris pH 8.0, 5 mM MgCl2, 0.01% Brij 3) was dispensed into each well in a black solid bottom 1536-well assay plate (Greiner Bio-One) using a BioRAPTR FRD dispenser (Beckman Coulter, Brea, CA). A 1536-well pintool dispenser outfitted with 20 nl pins (Wako Automation, San Diego, CA) was used to transfer 20 nL of DMSO-solubilized compound (Cherrypick plates) to each 1536-well assay plate. Each compound was screened at five concentrations: 15 nM, 151 nM, 1.5 uM, 15.4 uM, 76.9 uM. Following compound transfer, plates were incubated in room temperature for 10 minutes. 1 uL of substrate solution containing fumaric acid (160 uM) was dispensed via BioRAPTR FRD to initiate the reaction. Plates were immediately transferred to a ViewLux microplate imager (PerkinElmer, Waltham, MA), and any resulting resorufin fluorescence was measured (exitation/emission, 525/598 nm) at 0 and 15 minutes. The exposure time is 1 second. Fluorescence from each well was normalized using enzyme-free and DMSO-treated control wells on each plate, and changes in fluorescence (delta RFU) were calculated using the difference in fluorescent signal for each well at 15 minutes versus 0 minutes.
Further: the screen sought activators but most active calls are inhibition curves; nearly all actives have a fitted effect of over 45% in size.
On the % scale 0 is the no-effect control and ±100 the full control effect; potency means the concentration at half of the fitted maximal effect.

Activity change, negative = inhibition, inactive:
C#C[C@]1(O)CC[C@H]2[C@@H]3CCC4=C/C(=N/O)CC[C@@H]4[C@H]3CC[C@@]21CC
COc1ccccc1-n1c(SCC(=O)Nc2nc3ccc(C)cc3s2)nc2c(c1=O)SCC2
Cc1ccc(C)c(Cn2c(C(=O)O)c(CNCc3cccs3)c3ccccc32)c1
CCOC(=O)c1[nH]c(C)c(CCC(=O)N2CCN(c3ccccc3)CC2)c1C
O=C(COc1ccc(Cl)cc1)N(Cc1ccco1)Cc1ccco1
O=c1[nH]c2ccc(C#CCN3CCC(Cc4ccccc4)CC3)cc2[nH]1
COC(=O)C1=CO[C@@H](O[C@@H]2O[C@H](CO)[C@@H](O)[C@H](O)[C@H]2O)[C@H]2[C@@H]1C=C[C@]21C=C([C@H](C)OC(=O)/C=C/c2ccc(O[C@@H]3O[C@H](CO)[C@@H](O)[C@H](O)[C@H]3O)cc2)C(=O)O1
Cc1cc2ccccc2n1CCNC(=O)c1ccc(F)cc1
O=C(OC1CN2CCC1CC2)N1CCc2ccccc2C1c1ccccc1 (centres undefined)
Clc1ccc2ncc(-c3cccc(NC4CCNCC4)n3)n2c1
COc1ccccc1CNc1nc2ccc(Cl)cc2n2cnnc12
CC(=O)Nc1c(C)nn(-c2ccccc2)c1N1CCC(C(=O)Nc2cc(Cl)ccc2C)CC1
Cn1c(=O)[nH]c(=O)c2c1nc(NCCc1ccccc1)n2Cc1ccc(F)cc1
C=C1C2(CCC(=O)OC2(C)C)CC(OC(=O)/C(C)=C/C)C2(C)C13OC14C(=O)OC(C)(C(=O)C12C(=O)OC4C)C3OC(C)=O (centres undefined)
CCN(CC)C(=O)CSc1nc2ccsc2c(=O)n1Cc1ccccc1Cl
C=C1CCC[C@]2(C)CC/C(=C(/CO)C(=O)OC)C[C@@H]12
C/C=C(/COC(=O)/C(C)=C/C)C(=O)OC/C=C/c1ccc(OC)cc1
CC1=C(C)C(=O)OC(C(C)C2CCC3C4CC=C5CC(OC6OC(COC7OC(CO)C(O)C(O)C7O)C(O)C(O)C6O)CC(O)C5(C)C4CCC23C)C1 (centres undefined)
CCOC(=O)CSc1nc2c(sc3ccccc32)c(=O)n1CCCN1CCCC1
CC1(O)CC(O)C2(O)C=COC(O[C@@H]3O[C@H](CO)[C@@H](O)[C@H](O)[C@H]3O)C12 (some centres undefined)
Cc1c(O)cc2c(c1O)COC1(O)CCCOC21 (centres undefined)
COc1cc(OC)c(NC(=O)c2cc(S(=O)(=O)N3CCCC3)cn2C)cc1Cl
COc1cc(Nc2nc3ccccc3nc2NS(=O)(=O)c2cccc(NC(=O)c3ccc(C)c(OC)c3)c2)cc(OC)c1
COC(=O)C12C(=O)C(C)=C(O)C1(C)C(C)=CC1C3(CO)CCC(O)C(C)(C)C3CCC12C (centres undefined) 2.3% [at 53.3 µM]
CC(C)(OC1OC(CO)C(O)C(O)C1O)C1CCC(O)(CO)C2CC(O)C(C)(O)C2C1 (centres undefined)
COC(=O)[C@]12CCC(C)(C)C[C@@H]1[C@@H]1C(=O)C=C3[C@]4(C)C=C(C#N)C(=O)C(C)(C)[C@@H]4CC[C@@]3(C)[C@]1(C)CC2
O=C(N[C@H]1CCC[C@H](CO)C1)C1CCN(c2nc3cc(Cl)c(-c4ccc(Cl)cc4)cc3o2)CC1
COc1cc(C2c3cc(O)c(OC)cc3CC(CO)C2CO)ccc1O (centres undefined)
COc1ccc(-c2nc(C)c(CCNC(=O)c3ccc(C(F)(F)F)cc3)s2)cc1OC
Cc1ccc(NC(=O)C2CCCN2S(=O)(=O)c2cccc3cccnc23)c(C)c1 (centres undefined)
Cc1cc2c(cc1S(=O)(=O)CCC(=O)NCc1ccccc1)OCC(=O)N2
CCOc1ccc(/C=C(\C#N)c2nc3ccccc3c(=O)[nH]2)cc1OC
C[C@@H]1[C@H](O)[C@@H]2OC(=O)C3=C2[C@H](CCC3)[C@@]12C[C@@H](c1ccoc1)OC2=O
O=C(/C=C/c1ccc(O)cc1)OCC1=C[C@@H](O)[C@@H]2C=CO[C@@H](O[C@@H]3O[C@H](CO)[C@@H](O)[C@H](O)[C@H]3O)[C@H]12
CC1C(=O)OCC2=CCN3CCC(OC(=O)C(C)(O)C1(C)O)C23 (centres undefined)
CCOc1ccc(-n2c(SCC(=O)NCc3ccccc3)nc3n[nH]c(C)c3c2=N)cc1
COc1ccc(NC(=O)c2ccc(-c3ccc(C(=N)N)cc3C)cc2)cc1N1CCN(C)CC1
COc1cccc(CNC(=O)c2ccc3c(Cl)c4c(nc3c2)CCCC4)c1
C/C=C/C1=CC2=CC(=O)C(C)(O)C(OC(=O)c3c(C)cc(O)cc3O)C2CO1 (centres undefined)
N#CSc1cc(SC#N)c(N)nc1N
CC(=O)N1c2ccc(S(=O)(=O)N3CCCCCC3)cc2CC1C(=O)NCc1ccccc1C (centres undefined)
CCOc1cccc(CC(=O)N2CCc3c([nH]c4ccccc34)C2c2ccc(F)cc2)c1OCC (centres undefined)
O=C(Cn1c(=O)n(-c2ccc(F)cc2)c(=O)c2sccc21)Nc1cccc(C(F)(F)F)c1
[N-]=[N+]=N[C@]1(CO)O[C@@H](n2ccc(N)nc2=O)[C@@H](O)[C@@H]1O
Cn1c(SCC(=O)N2CCC[C@H]2C(=O)Nc2ccccc2-c2ccccc2)nc2ccccc21
CC(=O)/C=C/C1(O)C(C)(C)CC(O)CC1(C)O (centres undefined)
COc1ccccc1NC(=O)CSc1oc(-c2ccco2)nc1S(=O)(=O)c1ccc(Br)cc1
C/C=C(\C)C1C(C)=CC2CCC(OS(=O)(=O)O)C(C)C2C1/C=C/C=C/C(=O)O (centres undefined) -1.4% [at 53.3 µM]
Cc1cccc(N2CCN(C(=O)Cn3ncc4c5ccccc5n(C)c4c3=O)CC2C)c1 (centres undefined)
CCOC(=O)c1cc(OC(=O)c2ccccc2Cl)n(-c2ccccc2)n1
CCOc1ccccc1CNC(=O)c1ccc(-n2c(C)cc3c2CCC(C)C3)cc1 (centres undefined)
Cc1cc2nn(-c3ccc(Cl)cc3)nc2cc1NC(=O)C(C)C
CCOc1ccc(CC(=O)NCCc2csc3nc(-c4ccccc4F)nn23)cc1
CCC(=O)N[C@@H]1Cc2ccccc2[C@H](c2ccccc2)C1
CC1(C)CC[C@]2(C(=O)O)CC[C@]3(C)C(=CCC4[C@@]5(C)C[C@H](O)[C@H](O[C@@H]6OC[C@H](O)[C@H](O)[C@H]6O)[C@@](C)(CO)C5CC[C@]43C)[C@@H]2C1 (some centres undefined)
CCOc1ccc(-n2nc3ccc(NC(=O)c4ccc(OC)c(Cl)c4)cc3n2)cc1
COc1cccc(N=C2SC(C(=O)Nc3cccc(Cl)c3)CC(=O)N2C)c1 (centres undefined)
COC(=O)c1cc(Cl)c(NC(C)=O)cc1OC
C[C@H]1CC[C@@H]2N(C1)C[C@@H]1[C@H]([C@@H](O)[C@H](O)[C@]3(O)[C@H]1C[C@@]14OC5(O)[C@@H](C[C@@H](O)[C@@H]31)[C@]4(C)CC[C@@H]5O)[C@]2(C)O
COc1ccc(NC(=O)c2ccc3nc(CCc4ccccc4)oc3c2)c(OC)c1
COc1ccc(CCNc2ncnc3c2cnn3-c2ccc(C)cc2)cc1
COc1ccc(Cl)cc1NC(=O)CSc1nc(=O)[nH]c2c1CCCC2
CN(C(=O)CSc1nc2ccc(NC(=O)COc3ccccc3)cc2s1)c1ccccc1
CCOCCCNC(=O)c1cn(CC(C)C)c(=O)c2c1c1ccccc1n2C
CCOc1ccc(NC(=O)CC2C(=O)N(c3cccc(OC)c3)C(=O)N2C2CCCCC2)cc1 (centres undefined)
CCc1cc2c(cc(C(=O)OC)n2Cc2nc(-c3ccc(C)cc3)oc2C)s1
CN1CCCC1Cc1c[nH]c2ccc(CCS(=O)(=O)c3ccccc3)cc12 (centres undefined)
CCOc1ccccc1NC(=O)Cn1c2ncccc2c(=O)n1-c1ccc(C)c(C)c1
Cc1cn(CCN2CCN(c3ccccc3-c3cc(C#N)cc(C(=O)NCCCN4CCCC4)c3)CC2)c2ccccc12
CCCCC1CCN(CCCN2C(=O)CCc3ccccc32)CC1
CCCOc1cccc(C(=O)Nc2cccc(NC(=O)c3ccc(C(C)(C)C)cc3)c2)c1
Cc1c(C2=CCN(C(=O)N(C)C(C)C)CC2)nnn1-c1cccnc1F
O=C(C1CCCN(S(=O)(=O)c2cccc3nonc23)C1)N1CCN(c2ccccc2F)CC1 (centres undefined)
COc1ccc(Cn2ccnc2SCC(=O)Nc2ccc3c(c2)OCO3)cc1
CC1CC2C3CCC4=CC(=O)C=C[C@]4(C)[C@@]3(F)[C@@H](O)C[C@]2(C)[C@@]1(O)C(=O)CO (some centres undefined)
C=C1CCC2C(C)(C(=O)OC)CCCC2(C)C1CCC1=CCOC1=O (centres undefined)
C=C1[C@@H](C)[C@H]2[C@H](Cc3c[nH]c4ccccc34)NC(=O)[C@]23C(=O)/C=C/C(=O)[C@H](O)/C(C)=C\[C@@H](C)C/C=C/[C@H]3[C@@H]1O

Potency, active:
CCOc1cccc2c1N[C@@H](c1ccc(C(=O)O)cc1)[C@H]1CC=C[C@@H]21 28.2 µM

Potency, inactive and 6.92 µM (active):
CNCC(O)c1ccc(O)c(O)c1 (centres undefined)
